Results filed as inconclusive are left out. Calls of active or inactive are those of the source. Unless noted, calls follow the shape of the full dose curve.

The values that follow come from PubChem BioAssay (Tox21).

The nature of one test: qHTS assay to identify small molecule agonists of the NFkB signaling pathway - cell viability counter screen (AID 1159515). Also: nearly all actives have a fitted effect of over 55% in size. The conditions noted are these: NFkB-bla ME-180 viability, CellTiter-Glo luminescence, 5 h; series mostly up to 61 µM. The method in brief: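 Luminescence from CellTiter-Glo (30 min, room temperature) gives viability, measured in the same wells as the beta-lactamase reporter read. Cells were NFkB-bla ME-180, 2,000 per well, treated 5 hr with compounds.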
For orientation: Quantitative high-throughput screening tests each substance at several concentrations.
In the case of `CC(=O)OCC(=O)[C@@]12OC(C)(C)O[C@@H]1C[C@H]1[C@@H]3C[C@H](F)C4=CC(=O)C=C[C@]4(C)[C@@]3(F)[C@@H](O)C[C@@]12C`, the compound was classed as inactive.
Still for that read-out and setting: the value for `CCCCC1C(=O)N(c2ccccc2)N(c2ccc(O)cc2)C1=O` (configuration not stated) was “inactive”; that for `CN(C)C(=O)Nc1ccc(Oc2ccc(Cl)cc2)cc1` was “inactive”.
The same measure, in the same setting: as for `CC[C@H](NC(=O)c1cc(F)ccc1NS(=O)(=O)c1cccc2cccnc12)c1ccccc1`, the entry is “inactive”; as for `Nc1ccc(Cl)cc1[N+](=O)[O-]`, “inactive”.
For `Brc1cc(-c2ccc(Br)c(Br)c2Br)cc(Br)c1Br`, the call was inactive.
Same read-out and setting: as for `O=C(O)C(Cc1cc(I)c(O)c(I)c1)c1ccccc1` (configuration not stated), the entry is “inactive”.
Same read-out and setting: the value for `CC(C)(C)C(=O)C(Oc1ccc(Cl)cc1)n1ccnc1` (configuration not stated) was “inactive”.
As for `C=CCOC(=O)/C=C\C(=O)OCC=C`, the outcome was inactive.
The same measure, in the same setting: the value for `NC(=O)N(O)[C@@H]1C=C[C@H](Oc2cccc(Oc3ccc(F)cc3)c2)C1` was “inactive”; that for `CCC(C(=O)OCCN(CC)CC)c1ccccc1` (configuration not stated) was “inactive”.
Still for that read-out and setting: the value for `COC(=O)c1cc(S(N)(=O)=O)ccc1OC` was “inactive”.
On the same count and under the same terms, the value for `COc1ccc(CCC(=O)c2c(O)cc(O[C@@H]3O[C@H](CO)[C@@H](O)[C@H](O)[C@H]3O[C@@H]3O[C@@H](C)[C@H](O)[C@@H](O)[C@H]3O)cc2O)cc1O` was “inactive”; that for `O=C(O)Cc1ccc(-c2ccccc2)cc1` was “inactive”.
With `CCCCN(CCCC)C(=S)SSC(=S)N(CCCC)CCCC`, the compound was classed as inactive.
Same read-out and setting: the value for `CC(CCO)CCc1ccccc1` (configuration not stated) was “inactive”; that for `COC(=O)c1cc(Cl)ccc1NS(=O)(=O)C(F)(F)F` was “inactive”.
For the compound `O=C(C(=O)c1ccccc1)c1ccccc1`, the outcome was inactive.
On the same count and under the same terms, as for `Cc1oncc1C(=O)Nc1ccc(C(F)(F)F)cc1`, the entry is “inactive”; as for `C[Si]1(C)O[Si](C)(C)O[Si](C)(C)O1`, “inactive”; as for `CCCCC/C(=C\c1ccccc1)CO`, “inactive”.
On the same count and under the same terms, the value for `N#C/C(=C1\SCC(c2ccccc2Cl)S1)n1ccnc1` (configuration not stated) was “inactive”.

A short description of the next test: qHTS assay to identify small molecule agonists of the endoplasmic reticulum stress response signaling pathway (AID 1159516; active = well fitted activation curve with a large enough effect in the signal ratio in the repeat runs, not every such curve was filed as active; the % refers to the signal ratio). The following applies: ESRE-bla HeLa, ER stress beta-lactamase reporter, 5 h; series mostly up to 61 µM. The method in brief: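 Read-out is beta-lactamase cleavage of a FRET substrate (405 nm excitation; 460 and 530 nm emissions) in ESRE-bla HeLa cells after a 5 hr compound exposure at 37 C. Substrate incubation ran 2 hr at room temperature.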
Take `CC(COc1ccc(C(C)(C)C)cc1)OS(=O)OCCCl` (configuration not stated): the outcome was inactive.
Still for that read-out and setting: the value for `Cc1ccc(Nc2nccc(N(C)c3ccc4c(C)n(C)nc4c3)n2)cc1S(N)(=O)=O` was “inactive”.
Still for that read-out and setting: as for `CN(C)CCOC1=Cc2ccccc2Sc2ccc(Cl)cc21`, the entry is “inactive”; as for `CCOCCn1c(C2CCN(CCc3ccc(C(C)(C)C(=O)O)cc3)CC2)nc2ccccc21`, “inactive”.
On the same count and under the same terms, the value for `CCCC(=O)O[C@]1(C(=O)COC(=O)CC)CC[C@H]2[C@@H]3CCC4=CC(=O)CC[C@]4(C)[C@H]3[C@@H](O)C[C@@]21C` was “inactive”; that for `Oc1ccc(Nc2ccccc2)cc1` was “inactive”; that for `O=C(O)c1ccccc1NCCc1ccccc1` was “inactive”.
Take `CCC(C)(C)C1CCC(O)CC1` (configuration not stated): the compound was classed as inactive.
Same read-out and setting: the value for `O=C(N[C@@H](c1ccccc1)[C@@H]1CCCCN1)c1cccc(C(F)(F)F)c1Cl` was “inactive”; that for `COC(=O)CC(=O)C(C)(C)C` was “inactive”; that for `CC(=O)[C@H]1CC[C@H]2[C@@H]3C[C@H](C)C4=CC(=O)CC[C@]4(C)[C@H]3[C@@H](O)C[C@]12C` was “inactive”.
Same read-out and setting: as for `Fc1ccccc1[C@@H](F)COC1CCC(Nc2ncnc3[nH]ncc23)CC1` (some centres not stated), the entry is “inactive”.
Turning to `COCc1c(C(C)C)nc(C(C)C)c(/C=C/[C@@H](O)C[C@@H](O)CC(=O)O)c1-c1ccc(F)cc1`, the result was inactive.
The same measure, in the same setting: as for `CCNC(=O)N1CCN(CCCC(c2ccc(F)cc2)c2ccc(F)cc2)CC1`, the entry is “inactive”; as for `O=C(Nc1ccccc1)Nc1ccccc1`, “inactive”.
On the same count and under the same terms, as for `c1cc[c]([Bi]([c]2ccccc2)[c]2ccccc2)cc1`, the entry is “inactive”; as for `CCOC(=O)N1CCC(n2c(=O)[nH]c3cc(Cl)ccc32)CC1`, “inactive”; as for `CCn1cc(C(=O)O)c(=O)c2cc(F)c(N3CCNCC3)nc21`, “inactive”.
Still for that read-out and setting: as for `CC(=O)OCC(=O)[C@@]12OC(C)(C)O[C@@H]1C[C@H]1[C@@H]3C[C@H](F)C4=CC(=O)C=C[C@]4(C)[C@@]3(F)[C@@H](O)C[C@@]12C`, the entry is “inactive”; as for `CCCCC1C(=O)N(c2ccccc2)N(c2ccc(O)cc2)C1=O` (configuration not stated), “inactive”.
Consider `CN(C)C(=O)Nc1ccc(Oc2ccc(Cl)cc2)cc1`, for which the result was inactive.
The same measure, in the same setting: as for `CC[C@H](NC(=O)c1cc(F)ccc1NS(=O)(=O)c1cccc2cccnc12)c1ccccc1`, the entry is “inactive”; as for `Nc1ccc(Cl)cc1[N+](=O)[O-]`, “inactive”.
With `Brc1cc(-c2ccc(Br)c(Br)c2Br)cc(Br)c1Br`, the compound was called inactive.
On the same count and under the same terms, as for `O=C(O)C(Cc1cc(I)c(O)c(I)c1)c1ccccc1` (configuration not stated), the entry is “inactive”; as for `CC(C)(C)C(=O)C(Oc1ccc(Cl)cc1)n1ccnc1` (configuration not stated), “inactive”.
Same read-out and setting: as for `C=CCOC(=O)/C=C\C(=O)OCC=C`, the entry is “inactive”.
Still for that read-out and setting: the value for `NC(=O)N(O)[C@@H]1C=C[C@H](Oc2cccc(Oc3ccc(F)cc3)c2)C1` was “inactive”; that for `CCC(C(=O)OCCN(CC)CC)c1ccccc1` (configuration not stated) was “inactive”; that for `COC(=O)c1cc(S(N)(=O)=O)ccc1OC` was “inactive”.
In the case of `COc1ccc(CCC(=O)c2c(O)cc(O[C@@H]3O[C@H](CO)[C@@H](O)[C@H](O)[C@H]3O[C@@H]3O[C@@H](C)[C@H](O)[C@@H](O)[C@H]3O)cc2O)cc1O`, the call was inactive.
For the compound `O=C(O)Cc1ccc(-c2ccccc2)cc1`, the outcome was inactive.
Same read-out and setting: the value for `CCCCN(CCCC)C(=S)SSC(=S)N(CCCC)CCCC` was “inactive”; that for `CC(CCO)CCc1ccccc1` (configuration not stated) was “inactive”.
Regarding `COC(=O)c1cc(Cl)ccc1NS(=O)(=O)C(F)(F)F`, the compound was classed as inactive.
The same measure, in the same setting: the value for `O=C(C(=O)c1ccccc1)c1ccccc1` was “inactive”.
On the same count and under the same terms, as for `Cc1oncc1C(=O)Nc1ccc(C(F)(F)F)cc1`, the entry is “inactive”; as for `C[Si]1(C)O[Si](C)(C)O[Si](C)(C)O1`, “inactive”.
The same measure, in the same setting: as for `CCCCC/C(=C\c1ccccc1)CO`, the entry is “inactive”; as for `N#C/C(=C1\SCC(c2ccccc2Cl)S1)n1ccnc1` (configuration not stated), “inactive”.
